Results on eight compounds are retold here after PubChem BioAssay (NCI).

Among the test systems are NCI-H23 lung; NCI-H226 lung; NCI-H322M lung; HOP-62 NSCLC; HOP-92 NSCLC; NCI-H522 lung; A549/ATCC NSCLC; 786-0 renal; COLO 205 colon; DU-145 prostate; K-562 leukemia; MALME-3M melanoma; MDA-MB-231 breast; RXF 393 renal; SF-268 CNS; SF-295 CNS; SF-539 CNS; UACC-257 melanoma; M14 melanoma; NCI-H460 lung.
Assay in all cases: NCI-60 one-dose screen, 48 h (100 = growth as untreated, 0 = no growth, -100 = all killed)
Common to all, as to conditions: 10 µM unless noted

About 83,000 compounds went through this panel and 20% of them were active in at least one assay; those are over-represented in the sample as a whole.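 Testing used 96-well plates and a 48-hour single-concentration exposure. Example: -40 means 40% of the starting cells died.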 Unmarked numbers belong to inactive results. Activity calls are given as the source filed them. How the source made its calls: active means growth percent below 10; inactive means the rest.

Regarding `N=C(N)c1ccc(S(N)(=O)=O)cc1`, the growth with NCI-H23 lung was 93.6%; with NCI-H226 lung, 101%; in the test with NCI-H322M lung, 96.2%; in the test with HOP-62 NSCLC it was 87.1%; in the test on HOP-92 NSCLC it was 93.6%; in the test on NCI-H522 lung, 91.8%. Besides, the growth in the test on A549/ATCC NSCLC was 91.9%; with 786-0 renal it was 90.8%; in the test with COLO 205 colon it was 122%; with DU-145 prostate, 104%; in the test on K-562 leukemia, 106%; with MALME-3M melanoma, 87.6%. Also, the growth in the test with MDA-MB-231 breast was 110%; with RXF 393 renal, 66.7%; with SF-268 CNS, 96.1%; in the test with SF-295 CNS it was 98.8%; in the test on SF-539 CNS it was 129%; in the test with UACC-257 melanoma it was 93%. Further, the growth with M14 melanoma is 94.7%.

On to `O=C1c2cccc3cccc(c23)C(=O)N1CC#Cc1ccc2c3c(cccc13)C(=O)N(CCN1CCNCC1)C2=O`, for which the growth with NCI-H23 lung is 73.7%; in the test with NCI-H226 lung, 102%; with NCI-H322M lung it was 98.6%; in the test with HOP-62 NSCLC, 110%; with HOP-92 NSCLC, 87.7%; in the test with NCI-H522 lung, 99.8%. The growth with A549/ATCC NSCLC was 109%; with 786-0 renal it was -2.58% (active); in the test on COLO 205 colon it was 93.5%; in the test on DU-145 prostate it was 99.5%; with K-562 leukemia it was -15.3% (active); with MALME-3M melanoma it was -45% (active). The growth with MDA-MB-231 breast was 7.95% (active); in the test with RXF 393 renal, 82.9%; with SF-268 CNS, 93.8%; in the test on SF-295 CNS, 94.1%; with SF-539 CNS, 10.2%; with UACC-257 melanoma, 104%. Besides, the growth in the test on M14 melanoma is 101%.

Turning to `Cc1ccncc1C(=O)O`, the growth in the test on NCI-H23 lung was 92.7%; with NCI-H226 lung, 101%; with NCI-H322M lung it was 101%; in the test with HOP-62 NSCLC, 113%; in the test on HOP-92 NSCLC it was 88.4%; in the test with NCI-H522 lung it was 128%. The growth was 90.1% in the test on A549/ATCC NSCLC; 103% in the test on 786-0 renal; 128% in the test with COLO 205 colon; 101% with DU-145 prostate; 116% with K-562 leukemia; 96.2% in the test with MALME-3M melanoma. The growth is 101% in the test on MDA-MB-231 breast; 118% in the test on RXF 393 renal; 94.8% in the test with SF-268 CNS; 99.8% in the test on SF-295 CNS; 94.4% in the test with SF-539 CNS; 102% in the test on UACC-257 melanoma. Also, the growth in the test with M14 melanoma was 100%.

As to `NS(=O)(=O)c1ccc(CCNC(=O)/C=C/c2ccc(Cl)cc2)cc1`, the growth in the test on NCI-H23 lung was 107%; in the test on NCI-H226 lung, 107%; in the test on NCI-H322M lung, 107%; with HOP-62 NSCLC, 97.5%; with HOP-92 NSCLC it was 100%; in the test on NCI-H522 lung, 89.8%. The growth in the test with A549/ATCC NSCLC was 95.9%; in the test on 786-0 renal it was 102%; in the test on COLO 205 colon, 110%; with DU-145 prostate, 99.5%; in the test with K-562 leukemia, 90.4%; in the test with MALME-3M melanoma, 90.4%. The growth in the test with MDA-MB-231 breast is 98.4%; with RXF 393 renal, 122%; in the test with SF-268 CNS it was 95.6%; in the test with SF-539 CNS, 101%; in the test with UACC-257 melanoma it was 104%; with M14 melanoma it was 99.2%.

Consider `O=c1c(CNc2ccc(S(=O)(=O)Nc3nccs3)cc2)coc2ccccc12`, for which the growth in the test with NCI-H23 lung is 110%; in the test on NCI-H226 lung, 96.1%; with NCI-H322M lung, 87.6%; in the test on HOP-62 NSCLC, 98.7%; in the test on HOP-92 NSCLC it was 80.1%; in the test with NCI-H522 lung, 82.8%. Also, the growth was 95.5% with A549/ATCC NSCLC; 103% with 786-0 renal; 119% in the test with COLO 205 colon; 110% in the test on DU-145 prostate; 92.2% with K-562 leukemia; 99.7% in the test on MALME-3M melanoma. For the same compound, the growth with MDA-MB-231 breast was 98.8%; in the test with RXF 393 renal, 103%; with SF-268 CNS it was 113%; in the test with SF-539 CNS it was 107%; in the test on UACC-257 melanoma it was 106%; in the test with M14 melanoma it was 104%.

In the case of `COc1ccc(/C(=C\c2ccc3c(c2)OCO3)C(=O)Nc2nc3ccccc3s2)cc1OC`, the growth in the test on NCI-H23 lung is 95.1%; in the test with NCI-H226 lung it was 86.9%; in the test on NCI-H322M lung, 91.4%; with HOP-62 NSCLC, 94.2%; with HOP-92 NSCLC, 91.4%; with NCI-H522 lung, 89.5%. In addition, the growth is 91.5% with A549/ATCC NSCLC; 83.7% in the test with 786-0 renal; 110% with COLO 205 colon; 105% with DU-145 prostate; 83.9% with K-562 leukemia; 109% with MDA-MB-231 breast. In addition, the growth in the test on RXF 393 renal was 88.4%; in the test with SF-268 CNS, 83.2%; with SF-539 CNS it was 93.8%; in the test with UACC-257 melanoma it was 105%; in the test with M14 melanoma, 92.7%.

Regarding `COc1ccc(-c2n/c(=C\c3c(O)[nH]c4ccc(OC)cc34)cc3c2=Nc2ccccc2-3)cc1`, the growth with NCI-H23 lung is -7.74% (active); in the test with NCI-H226 lung, 89.2%; with NCI-H322M lung it was 97.8%; in the test with HOP-62 NSCLC, 83.4%; in the test with HOP-92 NSCLC, 72.1%; in the test on NCI-H522 lung, 76%. Moreover, the growth in the test on A549/ATCC NSCLC was 19.3%; in the test on 786-0 renal, -82.3% (active); in the test on COLO 205 colon, 88.9%; with DU-145 prostate, -2.21% (active); in the test on K-562 leukemia, -32.8% (active); with MDA-MB-231 breast, 39%. In addition, the growth with SF-268 CNS was -33.3% (active); in the test with SF-539 CNS, -48% (active); with UACC-257 melanoma, 83.6%; in the test on M14 melanoma, -40.5% (active).

As to `COc1cc(-c2cc3ncccc3c3nc(OCCN(C)C)c4cccnc4c23)cc(OC)c1OC`, the growth is 13.4% with NCI-H23 lung; -5.43% (active) with NCI-H226 lung; -45.6% (active) in the test with HOP-62 NSCLC; -50.8% (active) in the test with NCI-H460 lung; -8.69% (active) in the test on HOP-92 NSCLC; 7.46% (active) in the test on NCI-H522 lung. Also, the growth in the test with A549/ATCC NSCLC was -37.7% (active); in the test on 786-0 renal, -88.5% (active); in the test on COLO 205 colon, 3.65% (active); in the test on DU-145 prostate, 1.52% (active); in the test on K-562 leukemia, 7.73% (active); in the test with MALME-3M melanoma, 8.86% (active). In addition, the growth in the test on MDA-MB-231 breast was 20.2%; in the test with RXF 393 renal it was -72.1% (active); with SF-268 CNS, 23.1%; in the test on SF-295 CNS, 9.6% (active); in the test on SF-539 CNS, 17.9%; in the test with UACC-257 melanoma it was 15.1%. In addition, the growth with M14 melanoma is 23%.
